The record followed here is PubChem BioAssay AID720706 (Broad Institute, 2013).

Values joined by “and” are separate entries in the source; they are usually repeats but may differ in a detail not shown here. Identical values can stand only once. In all, about 350,000 compounds went through this assay and about 5,500 (1.6%) were called active. The sample holds actives, similar compounds and a random draw of the others, so the mix is not that of the screen.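 How the source made its calls: active means significant combined selectivity score with lowered wild-type GFP, culture density cut under 30%, mutant RFP and density less affected; inactive means any of these conditions unmet.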

The test in a line: reduced GFP signal of wild-type E. coli, primary screen, bacterial rRNA inhibitor project, GFP/RFP fluorescence, OD600, single point (AID 720706). Conditions: E. coli WT GFP vs humanized-ribosome RFP mutants, 24 h; GFP signal change (wild-type ribosome): stronger effect = lower value, DMSO median 0, no signal -100; OD600 change: measured here: OD600 growth, DMSO median 0, no signal -100; RFP signal change: measured here: RFP humanized mutant strains, DMSO median 0, no signal -100, concentration not given here.
Consider `CC(=O)N1N=C(c2ccncc2)OC1(Cc1ccccc1)Cc1ccccc1`, for which the GFP signal change (wild-type ribosome) is -37.5% (active), the OD600 change is -22% and the RFP signal change was -2.93%.
For `O=C(CSc1nnnn1-c1ccc(O)cc1)c1ccc(F)cc1`, the GFP signal change (wild-type ribosome) is -23.8% (inactive), the OD600 change was -18.1% and the RFP signal change is -2.43%.
For `O=C(CC1CC1)N1[C@@H](CO)[C@H](c2ccccc2)C12CN(Cc1cccnc1)C2`, the GFP signal change (wild-type ribosome) was 1.16% (inactive), the OD600 change is -2.09% and the RFP signal change was 1.37%.
For `O=C(CCC(=O)c1cccs1)Nc1nc2ccccc2s1` the same measures were -21.4% (active), -16.4% and -0.615%.
For `C[C@H]1CN([C@@H](C)CO)S(=O)(=O)c2ccc(-c3cncnc3)cc2O[C@H]1CN(C)Cc1ccncc1`, in that order: 0.29% (inactive), 1.07% and 0.44%.
For `S=C(NCC1CCCO1)N1CCN(c2ccc(Cl)c(Cl)c2)CC1` (stereo not given) the same measures were -56.8% (inactive), -79.1% and -18.4%.
As for `CC(=O)Nc1ccc(S(=O)(=O)N2CCN(c3ccc([N+](=O)[O-])c(NCCN4CCOCC4)c3)CC2)cc1`, the GFP signal change (wild-type ribosome) was -2.32% (inactive), the OD600 change was 3% and the RFP signal change is 1.54%.
Regarding `Cc1ccc(S(=O)(=O)N(C)C[C@@H]2Oc3ccc(NC(=O)Cn4cnnn4)cc3CC(=O)N([C@H](C)CO)C[C@H]2C)cc1`, the GFP signal change (wild-type ribosome) is -0.977% (inactive), the OD600 change is 0.458% and the RFP signal change was determined as -4.09%.
For `O=C(CCc1ccc(O)cc1)NN=Cc1cc(Br)ccc1O` the same measures were -37.7% (inactive), -33.3% and -8.11%.
For `Cc1ccccc1-c1cc(C(=O)NCc2cccs2)n(CC2CC(c3cccnc3)=NO2)n1` (stereo not given), in that order: -17.6% (active), -10.9% and 5.68%.
For `COc1ccc(CN(C)C[C@@H]2Oc3ccc(NS(=O)(=O)c4cn(C)cn4)cc3C(=O)N([C@@H](C)CO)C[C@H]2C)cc1` the same measures were -0.89% (inactive), 10.2% and -0.875%.
With `COc1ccc(-n2cc(CNC3CCOCC3)c(-c3cccc(F)c3)n2)cc1`, the GFP signal change (wild-type ribosome) was -30.4% (active), the OD600 change was -24.4% and the RFP signal change is -1.67%.
For the molecule `O=C(NCC[C@@H]1CC[C@@H](NC(=O)c2ccccc2F)[C@H](CO)O1)c1ccc2c(c1)OCO2`, the GFP signal change (wild-type ribosome) was 0.211% (inactive), the OD600 change was 0.175% and the RFP signal change came to -1.31%.
For `COc1ccc2oc(=O)cc(CN3CCOCC3)c2c1` the same measures were 18.2% (inactive), 14.8% and 0.523%.
For `CC1(C(=O)NS(=O)(=O)c2ccc3ccccc3c2)CCN1C(=O)C1(c2ccc(Cl)cc2)CCC1` (stereo not given) the same measures were -33.2% (inactive), -59.6% and -12.6%.
For `Cc1ccc(-n2c(SCC(=O)Nc3ncc(Cl)cc3Cl)nc3ccccc32)cc1` the same measures were -23.3% (inactive), -16.7% and 11.6%.
Consider `CO[C@@H]1CN(C)C(=O)c2ccc(NC(=O)C3CC3)cc2OC[C@H](C)N(C(C)=O)C[C@H]1C`, for which the GFP signal change (wild-type ribosome) was 2.84% (inactive), the OD600 change was 2.36% and the RFP signal change was -2.71%.
For `COc1ccc2c3c(n(C)c2c1)[C@@H](CO)N(C(=O)C1CC1)CC31CN(C(=O)C2CCOCC2)C1` the same measures were -0.396% (inactive), 5.66% and -5.33%.
For `CO[C@@H]1CN(C)C(=O)c2cc(NS(=O)(=O)c3ccc(C)cc3)ccc2OC[C@H](C)N(Cc2nccs2)C[C@@H]1C`, in that order: -2.96% (inactive), -14.7% and 7.3%.
As for `C[C@@H]1CN(C)C(=O)c2cc([N+](=O)[O-])ccc2O[C@@H]1CN(C)C(=O)OC(C)(C)C`, the GFP signal change (wild-type ribosome) was -2.71% (inactive), the OD600 change is 7.21% and the RFP signal change is -0.0835%.
For `COc1cc(CN2CC3(CN(S(=O)(=O)c4cccs4)C3)c3c(n(C)c4cc(OC)ccc34)[C@H]2CO)cc(OC)c1`, in that order: 4.45% (inactive), -5.95% and -2.78%.
For `C[C@@H]1CN([C@@H](C)CO)C(=O)c2cc(NC(=O)Nc3ccc(C(F)(F)F)cc3)ccc2O[C@@H]1CN(C)Cc1ccncc1` the same measures were 8.75% (inactive), -38.7% and 31.2%.
In the case of `C[C@H]1CCCCO[C@@H](CN(C)Cc2ccncc2)[C@@H](C)CN([C@@H](C)CO)C(=O)c2cc(NC(=O)Nc3ccc(F)cc3)ccc2O1`, the GFP signal change (wild-type ribosome) was 1.44% (inactive), the OD600 change is 2.48% and the RFP signal change turned out to be -0.987%.
For `Cc1cc(C)c(C#N)c(Nc2cccc(Br)c2)n1` the same measures were 11.7% (inactive), 6.25% and 3.63%.
For `N#CCC(=O)N/N=C/c1cn(Cc2ccc3ccccc3c2)c2ccccc12`, in that order: 1.46% (inactive), -2.06% and 0.715%.
Turning to `O=C(O)CSCC(=O)Nc1ccc(C(F)(F)F)cc1`, the GFP signal change (wild-type ribosome) was 9.65% (inactive), the OD600 change was 10.9% and the RFP signal change is 3.37%.
Turning to `O=C(N[C@@H]1C=C[C@H](CC(=O)N2CCOCC2)O[C@H]1CO)c1ccccn1`, the GFP signal change (wild-type ribosome) is 4.32% (inactive), the OD600 change was 4.06% and the RFP signal change is 0.272%.
For `COc1ccc2c3c([nH]c2c1)[C@@H](CO)N(C(C)=O)CC31CCN(Cc2ccccc2Cl)CC1`, in that order: -2.42% (inactive), -9.54% and 4.49%.
For `COC(=O)c1c(C)oc(C)c1S(=O)(=O)Nc1ccc(C(C)C)cc1`, in that order: -28.4% (active), -12.4% and -2.19%.
Regarding `C[C@@H]1CN([C@@H](C)CO)C(=O)CCCn2nncc2CO[C@H]1CN(C)Cc1ccc(C(F)(F)F)cc1`, the GFP signal change (wild-type ribosome) is -3.59% (inactive) and 7.37% (inactive); the OD600 change was -1.83% and 9.18%; the RFP signal change was 2.44% and -0.538%.
